Where a name gives a salt, the structure may show the parent alone. The full ranking holds about 1,000 compounds; the median of “cFRET/donor change relative to DMSO, normalised to beta-lapachone positive control (supercomplex I-IV assembly)” is about 0.18, and the lowest 2% start at about -1. Only a selection was taken, and the lowest values are over-represented in it overall.

The subject of the assay is C2C12 (NDUFB8-AcGFP / COX8A-DsRed-Monomer FRET reporter). The assay is described as follows: cFRET/donor change relative to DMSO, normalised to beta-lapachone positive control (supercomplex I-IV assembly) (fraction of beta-lapachone effect); higher = more respiratory supercomplex assembly. The note with it: 40 µM; 24 h. As for the experimental part:
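Cells were treated with 40 uM compound for 24 h and imaged on an IN Cell Analyzer 6000. Corrected FRET was divided by donor signal (cFRET/donor) and measured in two replicate experiments. The score is (mean cFRET/donor of compound - mean DMSO) / (mean beta-lapachone 40 uM - mean DMSO). Compounds flagged for prominent cell death, abnormal morphology or decreased cell number were excluded.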
In the case of `Cc1c2ccncc2c(C)c2c1[nH]c1ccccc12` [Ellipticine], the cFRET/donor change was -2.44.
On to `NC(CCP(=O)(O)O)C(=O)O` (racemic) [(±)-2-Amino-4-phosphonobutyric acid], for which the cFRET/donor change stood at 0.0445.
The result for `CN1CCC[C@@H]1Cc1c[nH]c2ccc(Nc3ncccc3[N+](=O)[O-])cc12` reads 0.0254.
Then `C#CCN[C@H](C)Cc1ccccc1` [R-(-)-Desmethyldeprenyl hydrochloride], with -0.331; and `C[N+](C)(C)CC#CCOC(=O)Nc1cccc(Cl)c1`, with 0.565.

The values above are taken from the supplement of paper PMC9877034.
